Laboratory results reported in PubChem BioAssay.
Values without a mark were called inactive.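 Rule for the calls, unless noted: active = viability loss from added drug above about 55%, and viability with drug at most 40%, in both replicates (limit read from the data, passing the limit was not always enough); inconclusive = both conditions met in only one replicate; inactive = neither replicate meets both conditions.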

experiment: growth inhibitors of H69AR lung tumor, primary screen, human, duplicate replicates (AID 580;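 active = viability at or under a set limit in both replicates, limit being median viability minus 3 SD, cut at about 48% in these data, passing the limit was not always enough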;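 note: 100% = mean luminescence of untreated wells and 0% = no signal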); conditions: H69AR lung tumor cells viability, ATP luminescence, 72 h; at 10 µM; hits give low values

Row | Structure (SMILES) | viability [%]
1 | CCOc1ccc(OCc2ccc(C(=O)Nc3cccc(C)n3)o2)cc1 | 93.4
2 | CCOC(=O)N1CCC(NC(=O)CSCc2nc(-c3cccc(OC)c3)oc2C)CC1 | 106
3 | Cn1c(=O)cc(OCC(=O)N2CCN(c3cccc(C(F)(F)F)c3)CC2)c2ccccc21 | 75.3
4 | CCCCOc1ccc(CSc2n[nH]c(C)n2)cc1 | 100
5 | CS(=O)(=O)N(CC(=O)NCc1ccccn1)c1ccc2c(c1)OCCO2 | 97.8
6 | CCOC(=O)CSc1nnc([C@H](C)NC(=O)OC(C)(C)C)o1 | 106
7 | CCSc1nnc2c(n1)OC=Nc1ccc(Br)cc1-2 | 99.7
8 | COc1ccccc1Nc1nc2ccccc2[nH]1 | 72.8
9 | Cc1oc(-c2ccccc2Cl)nc1CSCC(=O)N1CCCC1 | 99.5
10 | CNC(=O)Nc1cccc(C(F)(F)F)c1 | 93.6
11 | CCOC(=O)N1CCN(c2c(NCCN(C)Cc3ccccc3)c(=O)c2=O)CC1 | 99
12 | CCOc1ncccc1C(=O)OCC(=O)N1CC(=O)Nc2ccccc21 | 99.7
13 | Cn1c(=O)c2c(-c3ccccc3)n(CCCN3CCOCC3)cc2n(C)c1=O | 82.2
14 | COc1cccc(NC(=O)N2CCN(c3cccc(C)c3C)CC2)c1 | 82.8
15 | CCCCC(=O)NCCNc1nc2c(c(=O)n(C)c(=O)n2C)n1Cc1ccccc1 | 94.6
16 | COc1ccc(S(=O)(=O)Nc2ccc(S(=O)(=O)N3CCCCC3)cc2)cc1OC | 91.3
17 | COc1ccc(CN2CC(C(=O)NCc3ccccn3)CC2=O)cc1 (stereo not given) | 105
18 | CC(C)(C)NC(=O)Cn1nnc(-c2cccs2)n1 | 92.2
19 | COCCn1nnnc1CN(Cc1cccnc1)Cc1cc2cc(OC)ccc2[nH]c1=O | 88.3
20 | CC(C)=CC/C=C1\CCC(C(=O)O)C(C(=O)O)C1 (stereo not given) | 104

Row | Structure (SMILES) | viability [%]
21 | CCOC(=O)C1=C(C)NC(SC(C)=O)=NC1c1ccc(OC(C)=O)c(OC)c1 (stereo not given) | 85.3
22 | O=C(Nc1cccc(F)c1)c1cccc(S(=O)(=O)N2CCOCC2)c1 | 91.6
23 | CCCn1c(SCC(=O)N2CCCc3ccccc32)nnc1-c1ccccn1 | 95.1
24 | Cc1ccccc1N(C)S(=O)(=O)c1ccc2[nH]cc(C(=O)NCC3CCCO3)c(=O)c2c1 (stereo not given) | 91.7
25 | Cc1cccc(C(OC(=O)c2ccco2)C(=O)NCc2ccccc2)n1 (stereo not given) | 96.1
26 | Nn1c(SCC(=O)Nc2ccc(F)cc2)nnc1-c1cccnc1 | 103
27 | CCOC(=O)c1c(NC(=O)c2nn(CC)cc2Br)c(C#N)cn1-c1ccccc1 | 74.8
28 | CCCCOC(=O)CN1C(=O)c2ccc(C(=O)OCCCC)cc2C1=O | 106
29 | O=C(COc1ccc(Cl)cc1)Nc1nc(-c2cccs2)cs1 | 77.5
30 | O=C(CSc1ncn[nH]1)c1ccco1 | 94.7
31 | CC(=O)Nc1c(O)nc(SCC(=O)Nc2nnc(CC(C)C)s2)[nH]c1=O | 93.6
32 | COC(=O)C(C)NC(=O)C12CC3CC(CC(C3)C1)C2 (stereo not given) | 99.7
33 | CCOc1cc(C2C(C#N)=C(N)OC(C)=C2C(C)=O)cc(Br)c1O (stereo not given) | 90.3
34 | COC(=O)c1cc(Br)c(=O)n(Cc2cccnc2)c1 | 97.3
35 | COc1cc(NS(=O)(=O)c2ccc(Br)s2)cc(OC)c1 | 99.9
36 | Cc1ccccc1N(CC(=O)NCC1CCCO1)C(=O)C1(C)CC(=O)N=C2C=CC=CN21 (stereo not given) | 98.7
37 | CSc1ccc(S(=O)(=O)Nc2cccc(F)c2)cc1 | 97.3
38 | CCC(C)(C)n1nnnc1C(c1ccncc1)N1CCN(c2cccc(OC)c2)CC1 (stereo not given) | 85.3
39 | CCn1c(=O)c(C(=O)Nc2cccnc2)c(O)c2ccccc21 | 67.7
40 | CCOCCCNC(=O)CCNS(=O)(=O)c1ccc(C)cc1 | 105

experiment: reversal of MRP1-mediated doxorubicin resistance, pilot screen, H69AR cells, doxorubicin co-treatment (AID 601); conditions: H69AR cells + 2 uM doxorubicin, CellTiter-Glo, 72 h; at 10 µM; hits give high values

Row | Structure (SMILES) | differential viability (reversal) [%]
41 | CCOc1ccc(OCc2ccc(C(=O)Nc3cccc(C)n3)o2)cc1 | 6.08
42 | CCOC(=O)N1CCC(NC(=O)CSCc2nc(-c3cccc(OC)c3)oc2C)CC1 | 2.79
43 | Cn1c(=O)cc(OCC(=O)N2CCN(c3cccc(C(F)(F)F)c3)CC2)c2ccccc21 | -10
44 | CCCCOc1ccc(CSc2n[nH]c(C)n2)cc1 | 10.7
45 | CS(=O)(=O)N(CC(=O)NCc1ccccn1)c1ccc2c(c1)OCCO2 | 9.83
46 | CCOC(=O)CSc1nnc([C@H](C)NC(=O)OC(C)(C)C)o1 | 20.2
47 | CCSc1nnc2c(n1)OC=Nc1ccc(Br)cc1-2 | 12.9
48 | COc1ccccc1Nc1nc2ccccc2[nH]1 | -10.6
49 | Cc1oc(-c2ccccc2Cl)nc1CSCC(=O)N1CCCC1 | 14.6
50 | CNC(=O)Nc1cccc(C(F)(F)F)c1 | -6.37
51 | CCOC(=O)N1CCN(c2c(NCCN(C)Cc3ccccc3)c(=O)c2=O)CC1 | 6.12
52 | CCOc1ncccc1C(=O)OCC(=O)N1CC(=O)Nc2ccccc21 | 2.01
53 | Cn1c(=O)c2c(-c3ccccc3)n(CCCN3CCOCC3)cc2n(C)c1=O | 10.4
54 | COc1cccc(NC(=O)N2CCN(c3cccc(C)c3C)CC2)c1 | -4.58
55 | CCCCC(=O)NCCNc1nc2c(c(=O)n(C)c(=O)n2C)n1Cc1ccccc1 | -4.03
56 | COc1ccc(S(=O)(=O)Nc2ccc(S(=O)(=O)N3CCCCC3)cc2)cc1OC | -3.68
57 | COc1ccc(CN2CC(C(=O)NCc3ccccn3)CC2=O)cc1 (stereo not given) | 9.59
58 | CC(C)(C)NC(=O)Cn1nnc(-c2cccs2)n1 | 13.1
59 | COCCn1nnnc1CN(Cc1cccnc1)Cc1cc2cc(OC)ccc2[nH]c1=O | 8.82
60 | CC(C)=CC/C=C1\CCC(C(=O)O)C(C(=O)O)C1 (stereo not given) | 20.5

Row | Structure (SMILES) | differential viability (reversal) [%]
61 | CCOC(=O)C1=C(C)NC(SC(C)=O)=NC1c1ccc(OC(C)=O)c(OC)c1 (stereo not given) | -9.22
62 | O=C(Nc1cccc(F)c1)c1cccc(S(=O)(=O)N2CCOCC2)c1 | 0.615
63 | CCCn1c(SCC(=O)N2CCCc3ccccc32)nnc1-c1ccccn1 | 1.95
64 | Cc1ccccc1N(C)S(=O)(=O)c1ccc2[nH]cc(C(=O)NCC3CCCO3)c(=O)c2c1 (stereo not given) | 4.24
65 | Cc1cccc(C(OC(=O)c2ccco2)C(=O)NCc2ccccc2)n1 (stereo not given) | 7.79
66 | Nn1c(SCC(=O)Nc2ccc(F)cc2)nnc1-c1cccnc1 | 7.72
67 | CCOC(=O)c1c(NC(=O)c2nn(CC)cc2Br)c(C#N)cn1-c1ccccc1 | 2.55
68 | CCCCOC(=O)CN1C(=O)c2ccc(C(=O)OCCCC)cc2C1=O | 10.4
69 | O=C(COc1ccc(Cl)cc1)Nc1nc(-c2cccs2)cs1 | -7.15
70 | O=C(CSc1ncn[nH]1)c1ccco1 | -3.81
71 | CC(=O)Nc1c(O)nc(SCC(=O)Nc2nnc(CC(C)C)s2)[nH]c1=O | -8.89
72 | COC(=O)C(C)NC(=O)C12CC3CC(CC(C3)C1)C2 (stereo not given) | 4.86
73 | CCOc1cc(C2C(C#N)=C(N)OC(C)=C2C(C)=O)cc(Br)c1O (stereo not given) | 6.05
74 | COC(=O)c1cc(Br)c(=O)n(Cc2cccnc2)c1 | 17
75 | COc1cc(NS(=O)(=O)c2ccc(Br)s2)cc(OC)c1 | 5.59
76 | Cc1ccccc1N(CC(=O)NCC1CCCO1)C(=O)C1(C)CC(=O)N=C2C=CC=CN21 (stereo not given) | -1.7
77 | CSc1ccc(S(=O)(=O)Nc2cccc(F)c2)cc1 | -0.325
78 | CCC(C)(C)n1nnnc1C(c1ccncc1)N1CCN(c2cccc(OC)c2)CC1 (stereo not given) | -0.525
79 | CCn1c(=O)c(C(=O)Nc2cccnc2)c(O)c2ccccc21 | -24.2
80 | CCOCCCNC(=O)CCNS(=O)(=O)c1ccc(C)cc1 | 8.21
